Experimental data: PubChem BioAssay AID1259416 (Broad Institute, 2018)
The campaign covered roughly 69,000 compounds. About 2,600 (3.8%) were called active. The sample holds actives, similar compounds and a random draw of the others, so the mix is not that of the screen. No stated cut-off is given here; in the data, active means activity change below about -70% (passing the limit was not always enough); inconclusive means no clear call, values can overlap the other calls.

assay: inhibitors of Toxoplasma growth in IFN-γ-primed hosts – cell-based, primary screen (AID 1259416); conditions: Toxoplasma gondii growth in IFN-gamma-treated host cells; active compounds read low; concentration not given here;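 further: host cells are HeLa cells infected with Toxoplasma gondii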

SMILES | activity change, negative = inhibition
Cc1ccccc1NC(=O)c1ccc2ccc(N3CCN(CC4CC4)CC3)n2c1 | 2.07% (inactive)
CCCn1cc(S(=O)(=O)NCC2CCC(c3ccc(C(N)=O)c(C)n3)CC2)c(C)n1 (stereo not drawn) | 19.4% (inactive)
CC(C)(C)c1ccc(Oc2ccc(NC(=O)Cc3cccs3)cn2)cc1 | -76.9% (active)
Cc1csc(CCCNc2cc(N(C)C)ncn2)n1 | -14.5% (inactive)
C[C@@H]1CN([C@@H](C)CO)C(=O)c2cc(NS(=O)(=O)c3ccccc3)ccc2O[C@@H](C)CCCCO[C@H]1CN(C)C(=O)C1CCCCC1 | -14.8% (inactive)
CCN1CCO[C@H]2CN(S(=O)(=O)c3cccs3)CC[C@@H]2C1 | 1.58% (inactive)
Cc1nn(Cc2nc(-c3ccc(NC(=O)C4CCCO4)cc3)oc2C)c(C)c1C (stereo not drawn) | 33.9% (inactive)
CC1CCN(C(=O)c2cc(=O)n(CC(=O)Nc3ccc(C(C)C)cc3)c3ccccc23)CC1 | -28.9% (inactive)
COc1ccccc1OCc1cc(C(=O)NCCF)n[nH]1 | 35.8% (inactive)
COc1cc(CCC(C)NC(=O)c2ccc(C)cc2)ccc1OC(=O)c1ccc(C)cc1 (stereo not drawn) | -12.5% (inactive)
Cn1ccnc1-c1ccc(N2CCCC(OCc3cccnc3)C2)nn1 (stereo not drawn) | -19% (inactive)
C[C@H](CO)N1C[C@H](C)[C@@H](CN(C)S(=O)(=O)c2ccc([N+](=O)[O-])cc2)OCc2ccccc2-c2c(n(C)c3ccccc23)C1=O | -73.3% (active)
CN1CCC(NCCN(C)S(C)(=O)=O)CC1 | 12.1% (inactive)
CCOC(=O)c1nc(NCCc2c[nH]c3ccc(Cl)cc23)c2c(C)noc2n1 | 46.7% (inactive)
COc1ccccc1NC(=O)Cn1ncc2c(N3CCN(c4ccccc4)CC3)ncnc21 | 74% (inactive)
Cc1nn(CC(=O)N(C)Cc2ccccc2)c(=O)c2nc(-c3ccccc3)sc12 | -55.4% (inactive)
Cc1ccn(CC(=O)N2CCN3CCNC(=O)C3C2)n1 (stereo not drawn) | -2.78% (inactive)
Cn1cc(CN2CCc3ncnc(-c4ccccc4)c3CC2)cn1 | -8.43% (inactive)
CC(C)CN1C(=O)N(C2Cc3ccccc3C2)C(=O)C12CCN(Cc1nc3ccccc3n1C)CC2 | -8.38% (inactive)
Cc1nc(Nc2ccc(Cl)cc2)sc1C(=O)c1ccncc1 | 0.796% (inactive)

SMILES | activity change, negative = inhibition
O=C(Cn1ncc2c(N3CCN(c4ccccn4)CC3)ncnc21)NCc1ccc(F)c(Cl)c1 | -16.9% (inactive)
Cc1ccc2c(c1C)-n1cccc1C1(CCN(S(=O)(=O)c3ccc(C4CCCCC4)cc3)CC1)N2 | 30.2% (inactive)
Cc1cc(C)c(C#N)c(Sc2ccc(Cl)cc2)n1 | -73.5% (active)
COc1ccc(-c2nc3ccccc3n2-c2cc(C(C)(C)C)c(O)c(C(C)(C)C)c2)cc1 | -86.1% (active)
CN(C)C1CCN(C(=O)c2ccnn2-c2ccc3ccc(-c4ccccc4)cn23)CC1 | -101% (active)
Cc1cc(S(=O)(=O)NCc2ccc3c(c2)OCO3)ccc1-n1cnnn1 | -7.98% (inactive)
CCOc1ccc(C2c3[nH]c4ccccc4c3CCN2C(=O)C2CC2)cc1 (stereo not drawn) | -34.9% (inactive)
CC(C)C(=O)Nc1cccnc1-c1ccc(C(C)N2CCOCC2)cc1 (stereo not drawn) | 0.361% (inactive)
CCOc1ccccc1NC(=O)OC1CCCN1C(=O)NCc1ccccc1 (stereo not drawn) | -2.55% (inactive)
CCCn1cc(C(=O)N(Cc2ccccn2)CC2CCCO2)c(C)n1 (stereo not drawn) | -1.25% (inactive)
O=C(Cn1c(C(=O)c2ccccc2)nc2ccccc21)c1ccc(Br)cc1 | -103% (active)
O=c1[nH]c2ccccc2n1C1CCN(CCOc2ccccc2)CC1 | -49.4% (inactive)
Cc1cccc2[nH]nc(-c3cc(NCCN(C)C)nc4[nH]ccc34)c12 | -0.259% (inactive)
CN(C)C(=O)NC[C@H]1CCC[C@]2(CCN(Cc3nccs3)C2)O1 | -40.2% (inactive)
O=C(c1cnccn1)N1CCC2(CC(=O)N(c3cccc(F)c3)C2)C1 (stereo not drawn) | -1.06% (inactive)
CCN1CCN(c2nc(-c3ccc(OC)cc3)nc3ccccc23)CC1 | -47.8% (inactive)
Cc1nn(CC(C)C)c2c1C(c1cnn3cccnc13)CC(=O)N2 (stereo not drawn) | -4.06% (inactive)
CC(NC(=O)CCc1c[nH]c2ccccc12)c1cn2ncsc2n1 (stereo not drawn) | 23.4% (inactive)
O=C(Cn1c(=O)cc(C(=O)N2CCCCC2)c2ccccc21)NC1CCCC1 | 11.6% (inactive)
CCOc1cccc(CC(=O)N2CCc3c([nH]c4ccccc34)C2c2ccc(F)cc2)c1OCC (stereo not drawn) | -74.9% (active)

SMILES | activity change, negative = inhibition
O=C(Cn1c(NCCCO)nc2ccccc21)c1ccccc1 | -22.3% (inactive)
Cc1ccc(-c2nnn(CC(=O)N(CC(=O)NC(C)(C)C)c3ccc(C(C)C)cc3)n2)o1 | -40.3% (inactive)
CN1C2CCN(Cc3nccs3)CC2C[C@H]1Cn1cncn1 (stereo partly drawn) | 4.21% (inactive)
Cc1ccc(S(=O)(=O)Nc2ccc3c(c2)C(=O)N([C@@H](C)CO)C[C@@H](C)[C@H](CN(C)Cc2ccc(C(F)(F)F)cc2)O3)cc1 | -72.9% (active)
Cc1cccc(OC2CCN(C(=O)c3ccc(OCc4nonc4C)cc3)CC2)c1 | -46.1% (inactive)
CC1Cc2ccccc2N1C(=O)CN1C(=O)COc2ccc(C(=O)c3cccs3)cc21 (stereo not drawn) | -43.3% (inactive)
Cc1ccc(S(=O)(=O)Nc2cncc(C(=O)NCC(C)C)c2)cc1 | -16.9% (inactive)
CC(C)n1cnc(-c2cc(C(=O)N3CCC(N(C)C)CC3)c3ccccn23)c1 | -48.2% (inactive)
COc1ccc(S(=O)(=O)Nc2ccc3c(c2)C(=O)N([C@@H](C)CO)C[C@@H](C)[C@H](CN(C)Cc2ccc(C(F)(F)F)cc2)OCCCC[C@@H](C)O3)cc1 | -112% (active)
CO[C@@H]1CN(C)C(=O)c2cc(NC(C)=O)ccc2OC[C@H](C)N(C(=O)Cc2ccccn2)C[C@@H]1C | 163% (inactive)
COC(=O)c1c(NCc2c(C)noc2C)c2cccc(Cl)c2[nH]c1=O | 7.07% (inactive)
C[C@H]1CN([C@@H](C)CO)S(=O)(=O)c2ccc(C#Cc3cccc(F)c3)cc2O[C@@H]1CN(C)S(=O)(=O)c1cn(C)cn1 | -91.2% (active)
CC(=O)c1c(C)nn(CCC(=O)N2CCC(c3ccccc3C(=O)O)C2)c1C (stereo not drawn) | 2.53% (inactive)
CCc1ccc(NC(=O)c2c(O)c3cccnc3n(-c3ccccc3)c2=O)cc1 | 86% (inactive)
COCC1CCN(c2nc(C(C)(C)C)nc3c2cnn3C)C1 (stereo not drawn) | -12.1% (inactive)
C=CC(=O)Nc1ccc2c(c1)CCC(=O)N2CC | -3.01% (inactive)
COCCN1CC2(CCOCC2)c2cc(NC(=O)C3CCC3)ccc21 | -48.6% (inactive)
Cc1ccc(NC(=O)CC(=O)NCCc2cnc[nH]2)cc1Cl | 5.77% (inactive)
